Pf growth 48h: Primary qHTS for delayed death inhibitors of the malarial parasite plastid, 48 hour incubation; AID 504832, 2011; Potency, µM (titrated, usually from 28.7 µM), most hits filed as inhibitors; 310,000 tested, 5.9% active; P. falciparum luciferase growth in erythrocytes, 48 h
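In quantitative HTS format, infected erythrocytes bearing luciferase-reporter parasites were treated for a single generation at 37 C. Luminescence after adding detection reagent served as the growth measure.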
Cycloheximide cs: Cycloheximide Counterscreen for Small Molecule Inhibitors of Shiga Toxin; cell reporter, cycloheximide protein synthesis inhibition counterscreen; 300,000 tested, 12% active; AID 2314, 2010; max response, %; in the data active = max response mostly above about 13%, no sharp cut-off; inactive = mostly below about 14%; also: read at 38.3 µM for the half of the compounds with a filed dose
NS1 function inh: qHTS Assay for Inhibitors of Influenza NS1 Protein Function | Potency, µM (series often up to 46.1 µM) | 270,000 tested, 0.4% active | AID 2326, 2010; calls by dose curve; also: actives are rising curves; nearly all actives have a fitted effect of over 50% in size
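Compounds were scored for reversing the slow growth caused by influenza A NS1 in S. cerevisiae, measured by optical density at 600 nm. Assay medium contained 2% galactose at pH 6.0; NS1-free yeast of the same strain were the positive control.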
Shiga toxin inh: A qHTS for Small Molecule Inhibitors of Shiga Toxin; Vero cells, Shiga toxin protein synthesis inhibition reporter; inhibition, % at 38.7 µM; 290,000 tested, 9.2% active; AID 2315, 2010; in the data active = inhibition mostly above about 28%, no sharp cut-off; inactive = mostly below about 43%
Pf growth 96h: Primary qHTS for delayed death inhibitors of the malarial parasite plastid, 96 hour incubation; P. falciparum luciferase reporter growth, 96 h; Potency, µM (doses to about 28.7 µM), most hits filed as inhibitors; 320,000 tested, 6.9% active
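Delayed-death screen, second-generation endpoint: infected erythrocytes, 2% hematocrit, 0.05% parasitemia final; 96 hours at 37 C, 5% CO2; luciferase detection reagent; luminescence decrease equals reduced growth.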
A number is an active result; i = inactive; ? = inconclusive; nt = no result given; [ ] = dose if it differs, or a comment. Sampled rows, rich in hits. Any-hit rate of the full collection: about 21%. Unless noted, calls follow the shape of the dose curve; as a rule, active = well fitted inhibition curve with a large enough effect; inconclusive = small, poorly fitted or top-dose-only effect, or another doubt; inactive = no such curve, though single readings can be large or run the other way.

SMILES	Pf growth 48h	Cycloheximide cs	NS1 function inh	Shiga toxin inh	Pf growth 96h
CC(=O)[C@]1(O)CC[C@@H]2[C@H]3C[C@@H](C)C4=CC(=O)CC[C@@]4(C)C3[C@@H](O)C[C@]21C (some centres undefined)	nt	nt	i	nt	nt
Cc1cccc(N2CCN(C(=O)CCCCCn3c(=S)[nH]c4ccc(N5CCOCC5)cc4c3=O)CC2)c1C	9.3µM	i	i	i	i
O=Cc1ccc(OC2OCCOC2Oc2ccc(C=O)cc2)cc1 (centres undefined)	i	i	i	i	?
COc1cc(/C=C/C(=O)Nc2ccc3[nH]c(=O)[nH]c3c2)cc(OC)c1OC	10µM	i	i	i	i
COc1ccc(CCNC(=O)C2CCC(=O)N2CCc2ccccc2)cc1OC (centres undefined)	i	26	nt	125	i
Cc1cccc(-c2nc(CNC(=O)c3ccco3)cs2)c1	i	41.8	i	106.2	?
COc1ccc(C(=O)NCc2ccccc2CN2CCCC2)cc1S(=O)(=O)Nc1ccc(C)cc1	10µM	nt	nt	nt	4.1µM
O=C1NC(Cc2ccccc2)C(=O)N1CC(=O)N1CCCc2ccccc21 (centres undefined)	i	i	i	i	i
COc1ccc(C(=O)Nc2nc(C)c(C(=O)N(C)C)s2)cc1OC	i	30	i	i	?
COc1ccc(S(=O)(=O)N(C)CC(=O)NCCN2CCOCC2)cc1Cl	i	i	i	i	i
COc1cccc(C2=Nn3c(nnc3-c3cc(OC)ccc3OC)SC2)c1	nt	i	nt	i	nt
NS(=O)(=O)c1ccc2nc(NC(=O)c3ccc(Br)o3)sc2c1	i	24	nt	50	10µM
COc1ccc(-c2nnc3sc(-c4ccco4)nn23)cc1OC	i	i	i	i	nt
CCC1=Nc2cc(C(=O)NCc3ccco3)ccc2Sc2ccccc21	7.38µM	i	?	i	i
O=C(NC(c1ccc(Cl)cc1)c1cc(Cl)c2cccnc2c1O)c1cccnc1 (centres undefined)	1.2µM	i	i	i	i
O=C(/C(=C\c1ccccc1)c1nc2ccccc2[nH]1)c1ccc(Cl)cc1	?	19	i	21	?
CCOc1cc(C(=O)N2CCN(c3ccccc3)CC2)cc(OCC)c1OCC	?	i	i	i	i
CC1(C)C2CCC1(CS(=O)(=O)N1CCCc3ccccc31)C(=O)C2 (centres undefined)	i	18.1	i	i	i
CCNc1nc(NCC)nc(N/N=C/c2ccc(OC)cc2)n1	?	i	i	i	i
Cc1[nH]nc2nc(SCC(=O)NCC3CCCO3)n(-c3ccc(Br)cc3)c(=N)c12 (centres undefined)	10µM	i	i	i	i
O=C(Nc1ccc(F)c(F)c1)C1CCN(S(=O)(=O)c2cccc3nonc23)CC1	i	i	?	i	?
CC(=O)c1ccc(CCCCCCCCCC(=O)O)s1	i	i	i	i	i
CC(C)n1nnnc1SCC(=O)N1CCOCC1	i	i	i	i	13.1µM
Cc1[nH]n(-c2nc(-c3ccc(Cl)cc3)cs2)c(=O)c1N=Nc1ccc(O)cc1	?	i	i	i	6.6µM
COc1ccc(S(=O)(=O)N(C)CC(=O)Nc2ccc3c(c2)OCCO3)cc1	i	nt	nt	nt	i
SMILES	Pf growth 48h	Cycloheximide cs	NS1 function inh	Shiga toxin inh	Pf growth 96h
CCOc1ccc(/C(C)=N\NC(=O)Cc2ccccc2)cc1	i	i	i	i	?
Cc1cccc2cc(CNCc3ccccc3)c(Cl)nc12	i	i	i	i	i
Cc1ccccc1C(=NC(=O)c1ccccc1)c1ccccc1	8.3µM	i	i	i	6.6µM
CC(Sc1nc2nn(-c3ccccc3)c(=O)c-2c2n1CCCCC2)C(N)=O (centres undefined)	i	i	i	i	nt
O=C(c1cc(Cl)ccc1F)N1CCCC(Nc2ccc3c(c2)OCCO3)C1 (centres undefined)	i	i	i	i	?
Cc1cc2ncn(CCOc3ccccc3C#N)c2cc1C	?	i	i	i	13µM
CCCNC(=O)COc1coc(CN2CCN(c3cccc(Cl)c3)CC2)cc1=O	i	i	i	i	10µM
COc1cc2c(cc1OC)CN(C1CCCN(Cc3cc(Cl)ccc3O)C1)CC2 (centres undefined)	?	i	i	i	9.28µM
Cc1nccc2[nH]c(=O)c(C(=O)NC3CCCCC3C)cc12 (centres undefined)	?	i	i	i	3.29µM
Cc1ccc(NC(=O)CSc2nnnn2-c2ccc3c(c2)OCO3)cc1C	i	i	i	i	i
O=C(Cn1nnc(-c2cccs2)n1)N1CCOCC1	i	i	nt	i	9.3µM
O=C(Nc1nc2ccccc2[nH]1)c1ccc([N+](=O)[O-])cc1	i	28	nt	92	?
CCOC(=O)c1c(Cc2cccc(Cl)c2)c[nH]c1C	i	i	i	i	?
CCOc1ccccc1NC(=O)c1cccc2ccccc12	i	i	i	nt	?
O=C(Nc1ccc(Br)cc1)c1cnccn1	i	32	i	i	i
CCCCCC(=O)Nc1cc(S(=O)(=O)N2CCCCC2)ccc1N1CCOCC1	13.1µM	i	i	i	?
CCc1nnc(NC(=O)C23CC4CC(CC(C4)C2)C3)s1	i	24	i	56	i
CC(CN1CCCC1)C(=O)NN (centres undefined)	i	i	nt	i	i
Cc1ccc(C(=O)C(NC(=O)c2ccco2)N2CCOCC2)cc1 (centres undefined)	i	39.5	i	53.1	i
CC(C)(C)c1ccc(C2SCC(=O)N2c2cccc(C(=O)O)c2)cc1 (centres undefined)	i	i	i	i	?
O=C(CSc1nnc2c(n1)[nH]c1ccccc12)NCc1ccco1	i	i	nt	i	?
CC(C)c1ccc(NC(=S)N2CCCC(c3ccc(F)cc3)=N2)cc1	?	i	i	i	?
CC(C(=O)Nc1ccc2c(c1)OCO2)c1ccc([N+](=O)[O-])cc1 (centres undefined)	2.3µM	i	i	i	?
CC(=O)c1cccc(NC(=O)CSc2nc(N3CCOCC3)nc(N3CCOCC3)n2)c1	i	i	i	i	i
COCCOc1cc(-n2cccc2)c(Cl)cc1Cl	i	i	nt	i	i
SMILES	Pf growth 48h	Cycloheximide cs	NS1 function inh	Shiga toxin inh	Pf growth 96h
CN(Cc1ccc(Cl)cc1Cl)C(=O)c1cc(=O)c2ccccc2o1	i	i	i	i	i
Cc1ccnc(SC2CC(=O)N(c3ccc(F)cc3)C2=O)n1 (centres undefined)	i	i	i	i	i
COc1ccc(-n2nc(C(=O)NCC(=O)N3CCOCC3)c3ccccc3c2=O)cc1Cl	i	i	i	i	?
Cc1ccc(S(=O)(=O)N(C)C)cc1NC(=O)c1ccc2ccccc2n1	i	37.0	i	i	?
O=C(COCC(=O)N1CCOCC1)N1CCOCC1	i	i	nt	i	i
O=c1c(Cc2ccccc2)c(O)ccn1Cc1ccco1	i	i	i	i	i
CCOc1ccc(S(=O)(=O)N2CCOCC2)cc1NC(=O)CN1C(=O)NC2(CCCC2)C1=O	i	nt	nt	nt	i
CCOC(=O)C1=C(NC(=O)c2ccc(Br)o2)Nc2ccccc2N=C1	1.7µM	i	i	i	1.9µM
N#CCC1c2ccccc2CCN1C(=O)Nc1ccc(C(F)(F)F)cc1 (centres undefined)	13.1µM	i	i	i	5.86µM
O=C(Nc1sc2c(c1C(=O)O)CCCC2)c1ccccc1Cl	i	i	i	nt	i
